This is an account of results in PubChem BioAssay AID449762 (Southern Research Specialized Biocontainment Screening …, 2010).

About 1,900 (0.58%) of roughly 330,000 compounds were called active. About 4% were inconclusive and are not listed. Rule as the data show it: inconclusive = inhibition above about 70% without an active follow-up result; inactive = below that. These entries were drawn from the full list. Potency and affinity values are given separately.

This test is described as follows: M. tuberculosis growth inhibition, HTS (AID 449762).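 Also: bacterial growth assessed after seven days of incubation.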 The settings on record: M. tuberculosis H37Rv growth inhibition, 7H9 media; at 25 µM; hits give high values.
Take `COCCN(C(=S)Nc1cccc(C)c1C)C(C)c1ccco1` (stereo not drawn): the inhibition is 4.25% (inactive).

As to `CCCNC(=O)C(Cc1ccccc1)NC(=O)c1ccc(C(C)(C)C)cc1` (stereo not drawn), the inhibition is -2.64% (inactive).

For the molecule `CC(=O)C1=C(O)C(=O)N(c2cccc(Br)c2)C1c1ccc(Br)cc1` (stereo not drawn), the inhibition is 1.06% (inactive).

On to `COc1ccc(-c2noc(CSc3nc(-c4ccccc4)cc(=O)[nH]3)n2)cc1`, for which the inhibition was -1.49% (inactive).

In the case of `CC1CCC2(CC1)N=C(N)Nc1nc3ccccc3n12` (stereo not drawn), the inhibition was 11.2% (inactive).

For the molecule `NC1=NC2(CCCC2)n2c(nc3ccccc32)N1`, the inhibition was 1.5% (inactive).

As for `c1ccc(-c2cc3c(ccc4nonc43)nn2)cc1`, the inhibition was -0.15% (inactive).

In the case of `O=C(O)c1cc(-c2ccccc2)nc2ccccc12`, the inhibition was -1.59% (inactive).

Take `COc1cc(C(=O)NCC(c2cccs2)N2CCOCC2)cc(OC)c1OC` (stereo not drawn): the inhibition was 7.52% (inactive).

As to `COc1ccc2c(c1)O/C(=C\c1ccco1)C2=O`, the inhibition is -4.09% (inactive).

As to `CCC(=O)Oc1ccc2c(c1)O/C(=C\c1ccco1)C2=O`, the inhibition is 6.29% (inactive).

In the case of `Cc1ccccc1OCC(O)Cn1c(N2CCCCC2)nc2c1c(=O)[nH]c(=O)n2C` (stereo not drawn), the inhibition is 6.49% (inactive).

Regarding `Cc1cc(C)nc(-n2ncc3c2CC(c2ccccc2C)CC3=O)n1` (stereo not drawn), the inhibition is 3.74% (inactive).

On to `Cc1ccc(O)c(-c2cc(-c3ccccc3F)[nH]n2)c1`, for which the inhibition was 33.9% (inactive).

In the case of `Cc1ccc(-c2cc(-c3ccc(C)cc3O)[nH]n2)cc1`, the inhibition is 17.4% (inactive).

In the case of `O=C1CN(C(=O)COC(=O)CCC(=O)c2ccc(F)cc2)c2ccccc2N1`, the inhibition is -6.63% (inactive).

For the molecule `CCOCCn1c(CN2CCN(C(=O)c3ccco3)CC2)nc2c1c(=O)n(C)c(=O)n2C`, the inhibition is 5.24% (inactive).

`COc1cc(C(=O)OC2CC3CCC2(C)C3(C)C)ccc1OC(C)=O` (stereo not drawn): the inhibition was -10.7% (inactive).

`O=c1cc(-c2ccccc2)nc(Cc2c(Cl)cccc2Cl)[nH]1`: the inhibition was 8.31% (inactive).

As for `COCc1cc(=O)[nH]c(Cc2c(Cl)cccc2Cl)n1`, the inhibition is 3.62% (inactive).

With `O=C(NCc1ccccn1)C(=O)Nc1cc2c3c(c1)CC(=O)N3CCC2`, the inhibition is 5.14% (inactive).

With `COc1ccc(C(=O)OCC(=O)c2cc(OC)ccc2OC)c(OC)c1`, the inhibition was -2.93% (inactive).

As to `COc1cccc(C(=O)OCC(=O)c2ccc(Br)s2)c1`, the inhibition was -2.52% (inactive).

For the molecule `CSc1nc2nc(-c3ccc(F)cc3)c(CCN3CCN(C)CC3)cn2n1`, the inhibition was -4.6% (inactive).

On to `OCCNc1nc(NCc2ccccc2)c2ccccc2n1`, for which the inhibition was 5.73% (inactive).

Take `CNc1nc(NCc2ccccc2)c2ccccc2n1`: the inhibition is 16.5% (inactive).

Turning to `CC1(/[N+]([O-])=C/c2ccc(Cl)cc2Cl)CCCCC1=O` (stereo not drawn), the inhibition was 3.79% (inactive).

Turning to `O=C(Cn1c(CO)nc2ccccc21)NC1CCCCCC1`, the inhibition was -4.47% (inactive).

In the case of `COCCN(C(=O)c1csnn1)C(C(=O)NC1CCCC1)c1ccccc1F` (stereo not drawn), the inhibition is -6.7% (inactive).

On to `COc1cc(OC)nc(-n2ncc(OC)c(Br)c2=O)n1`, for which the inhibition is -1.81% (inactive).

`COC(=O)c1cnn(-c2nc(OC)cc(OC)n2)c1C`: the inhibition was 5.96% (inactive).

For the molecule `CSc1ccc(CN2C(=O)NC3(CCCCCCC3)C2=O)cc1`, the inhibition is 3.48% (inactive).

For `COc1cc2c(cc1O)CCN(C(=O)CSc1nncn1C)[C@@H]2C`, the inhibition is -6.62% (inactive).

As to `O=C(NCc1cccc(Br)c1)C1CC(c2ccccc2C(F)(F)F)=NO1` (stereo not drawn), the inhibition is 1.36% (inactive).

As for `COC(=O)CCCCC1SCC(NC(=O)c2ccccc2)C1Cl` (stereo not drawn), the inhibition is -3.83% (inactive).

Consider `COC(=O)CCCCC1SCC(NC(=O)c2ccccc2)C1OC(C)=O` (stereo not drawn), for which the inhibition was 4.8% (inactive).

`COC(=O)c1cc(C#N)c(N2CCN(C)CC2)nc1C`: the inhibition was -0.25% (inactive).

Consider `O=C(COc1ccccc1)NCC(=O)N1CCCCCC1`, for which the inhibition is -3.96% (inactive).

In the case of `CCn1cc(Cl)c(C(=O)N2N=C(c3ccc4ccccc4c3)CC2c2ccccc2O)n1` (stereo not drawn), the inhibition is 0.64% (inactive).

Regarding `CCn1cc([N+](=O)[O-])c(C(=O)N2N=C(c3ccc(O)c(OC)c3)CC2c2ccccc2O)n1` (stereo not drawn), the inhibition is -14.8% (inactive).

In the case of `CC1CCN(C(=O)c2ncn(Cc3ccccc3)c2C(=O)N2CCC(C)CC2)CC1`, the inhibition was 5.23% (inactive).

Consider `COc1ccccc1OCCNC(=O)c1ccc(S(=O)(=O)N(C)C)cc1`, for which the inhibition is -2.93% (inactive).

In the case of `COc1ccccc1NC(=O)c1ccc(S(=O)(=O)N(C)C)cc1`, the inhibition was -13.6% (inactive).

As to `CC(C)CC(=O)NC(=S)Nc1ccccc1F`, the inhibition is -4.61% (inactive).

For the molecule `O=C(Nc1ccnc(-c2ccncc2)n1)c1ccc(Cl)cc1`, the inhibition is 11.3% (inactive).

Turning to `CN(CCOc1ccc(Cl)cc1)C(=O)CN1C(=O)NC2(CCCCC2)C1=O`, the inhibition is -0.72% (inactive).

As for `COc1ccc(NC(=O)C2CCN(Cc3cnn(-c4ccccc4)c3-n3cccc3)CC2)cc1OC`, the inhibition is -3.38% (inactive).

As for `COc1ccc(OC)c(NC(=O)C2CCN(Cc3cnn(-c4ccccc4)c3-n3cccc3)CC2)c1`, the inhibition is 61.3% (inactive).

For `c1ccc(Nc2nc(N3CCCC3)nc(N3CCCC3)n2)cc1`, the inhibition was 17.2% (inactive).

Turning to `c1ccc(Nc2nc(N3CCCCC3)nc(N3CCCCC3)n2)cc1`, the inhibition was 4.61% (inactive).

In the case of `O=C(CSc1nc2ccccc2o1)N1CCOCC1`, the inhibition is -2.89% (inactive).

Consider `Cc1c(NC(=O)C(c2ccccc2)c2ccccc2)cccc1C(=O)O`, for which the inhibition is 0.47% (inactive).

Take `O=C(NC1CCCC1)C(c1ccc(F)cc1)N(Cc1ccc(F)cc1)C(=O)CCl` (stereo not drawn): the inhibition is 0.54% (inactive).

With `CCOC(=O)c1c(CC(C)C)csc1NC(C)=O`, the inhibition is -1.62% (inactive).

In the case of `CCOC(=O)c1c(CC(C)C)csc1NC(=O)C(C)C`, the inhibition was 1.18% (inactive).

`Cc1cccc(NC(=O)c2ccc(S(=O)(=O)N3CCCCC3C)cc2)n1` (stereo not drawn): the inhibition was 8.6% (inactive).

`O=c1[nH]c2ccccc2nc1/C=C(\O)C1CC1`: the inhibition is -0.58% (inactive).

On to `O=C(C1CCN(S(=O)(=O)c2cccc3cccnc23)CC1)N1CCN(C2CCCC2)CC1`, for which the inhibition was -2.61% (inactive).

For `c1cc(CNC2C3CC4CC(C3)CC2C4)ccn1` (stereo not drawn), the inhibition is 10.3% (inactive).

Consider `CC(NCc1ccc(N(C)C)cc1)C1CC2CCC1C2` (stereo not drawn), for which the inhibition is 0.02% (inactive).

Turning to `CNC(=O)c1ccc(NC(=O)Nc2ccccc2)cc1`, the inhibition is -1.42% (inactive).

Take `Cc1occc1-c1nnc(SCC(=O)NCCc2ccccc2)n1Cc1ccccc1`: the inhibition is 1.99% (inactive).

On to `Cc1occc1-c1nnc(SCC(=O)Nc2ccccn2)o1`, for which the inhibition was 36.7% (inactive).

A word on the inhibition: it is the drop in the measured response relative to a control, in per cent.
